The supplement of paper PMC11732987, “Enantioselective OTUD7B fragment discovery through chemoproteomics screening and high-throughput optimisation” (Communications Chemistry, 2025)

What was measured:
Test in all cases: log2 ratio of Biotin-Ahx-Ub-VS probe labelling (fragment/DMSO); higher = less target engagement (more negative = stronger competition), active = hit call of the paper (q ≤ 0.05, log2 ratio ≤ -1)
Conditions in all cases: compound concentration: 200 uM; treatment time: 3 h
USP19 = target: T1, USP19 (UniProt O94966)
T1 sequence (whole entry): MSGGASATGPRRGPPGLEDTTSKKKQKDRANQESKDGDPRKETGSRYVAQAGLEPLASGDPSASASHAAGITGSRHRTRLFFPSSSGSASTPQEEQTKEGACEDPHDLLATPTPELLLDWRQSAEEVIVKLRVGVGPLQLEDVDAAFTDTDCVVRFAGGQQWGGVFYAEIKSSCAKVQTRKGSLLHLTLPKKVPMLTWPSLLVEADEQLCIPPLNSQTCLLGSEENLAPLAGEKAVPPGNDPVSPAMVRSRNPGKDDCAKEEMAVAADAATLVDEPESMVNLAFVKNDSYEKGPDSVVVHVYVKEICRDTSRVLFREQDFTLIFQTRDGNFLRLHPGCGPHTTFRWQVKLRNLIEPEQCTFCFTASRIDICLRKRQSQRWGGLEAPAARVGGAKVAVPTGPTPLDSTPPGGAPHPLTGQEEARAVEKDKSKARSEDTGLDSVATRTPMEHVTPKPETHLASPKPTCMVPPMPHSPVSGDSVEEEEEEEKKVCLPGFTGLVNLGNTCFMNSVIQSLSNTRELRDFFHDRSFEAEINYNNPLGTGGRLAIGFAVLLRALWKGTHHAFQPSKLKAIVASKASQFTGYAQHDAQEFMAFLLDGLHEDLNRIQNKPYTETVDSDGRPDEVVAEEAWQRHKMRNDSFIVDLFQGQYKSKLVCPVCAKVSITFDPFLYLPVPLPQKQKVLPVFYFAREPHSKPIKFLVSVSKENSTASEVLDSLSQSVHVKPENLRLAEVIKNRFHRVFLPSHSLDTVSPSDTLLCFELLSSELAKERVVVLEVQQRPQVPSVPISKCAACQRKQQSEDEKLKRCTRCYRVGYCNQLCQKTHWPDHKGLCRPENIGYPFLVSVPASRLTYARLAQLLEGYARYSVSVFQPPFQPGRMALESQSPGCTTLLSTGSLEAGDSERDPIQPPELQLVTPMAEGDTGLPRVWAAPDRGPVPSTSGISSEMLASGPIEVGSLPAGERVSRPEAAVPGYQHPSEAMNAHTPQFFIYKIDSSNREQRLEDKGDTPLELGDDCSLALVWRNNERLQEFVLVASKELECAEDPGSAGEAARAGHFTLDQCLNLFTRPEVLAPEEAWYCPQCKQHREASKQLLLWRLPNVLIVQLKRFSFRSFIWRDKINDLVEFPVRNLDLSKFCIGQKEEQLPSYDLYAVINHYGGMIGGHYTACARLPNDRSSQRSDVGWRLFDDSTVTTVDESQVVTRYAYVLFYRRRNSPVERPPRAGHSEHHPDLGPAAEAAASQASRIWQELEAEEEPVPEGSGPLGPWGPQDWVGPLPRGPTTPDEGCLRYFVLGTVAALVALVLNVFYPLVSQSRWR
Procedure, shortened: (§1)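 Labelling with Biotin-Ahx-Ub-VS (0.5 µM final, 1 h) followed a 3 h triplicate treatment of HEK293T lysate (495 µg per sample, Tris/CHAPS/IGEPAL buffer with protease inhibitors) with fragment at 200 µM or vehicle. Labelled DUBs were NeutrAvidin-enriched, digested with LysC and trypsin, and run by diaPASEF LC-MS/MS. The values, average log2 fragment/vehicle ratios by unpaired t-test, come from global-median-normalised Spectronaut label-free quantities. Proteins with ≥2 unique peptides were used.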

USP22 = target: T2, USP22 (UniProt Q9UPT9)
T2 sequence (whole entry): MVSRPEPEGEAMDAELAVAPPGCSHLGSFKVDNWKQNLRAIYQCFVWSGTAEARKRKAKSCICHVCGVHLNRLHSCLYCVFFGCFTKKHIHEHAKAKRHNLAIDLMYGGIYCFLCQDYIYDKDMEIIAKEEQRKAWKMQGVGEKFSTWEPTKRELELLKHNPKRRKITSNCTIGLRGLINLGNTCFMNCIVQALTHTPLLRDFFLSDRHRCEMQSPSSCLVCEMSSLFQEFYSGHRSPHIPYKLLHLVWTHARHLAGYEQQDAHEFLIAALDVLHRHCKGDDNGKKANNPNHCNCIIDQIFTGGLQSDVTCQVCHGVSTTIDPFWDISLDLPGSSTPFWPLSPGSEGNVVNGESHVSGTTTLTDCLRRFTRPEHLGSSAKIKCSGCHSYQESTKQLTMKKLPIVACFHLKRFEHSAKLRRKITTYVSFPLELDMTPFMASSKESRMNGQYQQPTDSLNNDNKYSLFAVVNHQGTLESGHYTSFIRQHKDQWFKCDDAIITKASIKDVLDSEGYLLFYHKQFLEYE
Procedure, shortened: as §1

USP24 = USP24 (UniProt Q9UPU5)
Sequence of USP24 (Q9UPU5 whole entry): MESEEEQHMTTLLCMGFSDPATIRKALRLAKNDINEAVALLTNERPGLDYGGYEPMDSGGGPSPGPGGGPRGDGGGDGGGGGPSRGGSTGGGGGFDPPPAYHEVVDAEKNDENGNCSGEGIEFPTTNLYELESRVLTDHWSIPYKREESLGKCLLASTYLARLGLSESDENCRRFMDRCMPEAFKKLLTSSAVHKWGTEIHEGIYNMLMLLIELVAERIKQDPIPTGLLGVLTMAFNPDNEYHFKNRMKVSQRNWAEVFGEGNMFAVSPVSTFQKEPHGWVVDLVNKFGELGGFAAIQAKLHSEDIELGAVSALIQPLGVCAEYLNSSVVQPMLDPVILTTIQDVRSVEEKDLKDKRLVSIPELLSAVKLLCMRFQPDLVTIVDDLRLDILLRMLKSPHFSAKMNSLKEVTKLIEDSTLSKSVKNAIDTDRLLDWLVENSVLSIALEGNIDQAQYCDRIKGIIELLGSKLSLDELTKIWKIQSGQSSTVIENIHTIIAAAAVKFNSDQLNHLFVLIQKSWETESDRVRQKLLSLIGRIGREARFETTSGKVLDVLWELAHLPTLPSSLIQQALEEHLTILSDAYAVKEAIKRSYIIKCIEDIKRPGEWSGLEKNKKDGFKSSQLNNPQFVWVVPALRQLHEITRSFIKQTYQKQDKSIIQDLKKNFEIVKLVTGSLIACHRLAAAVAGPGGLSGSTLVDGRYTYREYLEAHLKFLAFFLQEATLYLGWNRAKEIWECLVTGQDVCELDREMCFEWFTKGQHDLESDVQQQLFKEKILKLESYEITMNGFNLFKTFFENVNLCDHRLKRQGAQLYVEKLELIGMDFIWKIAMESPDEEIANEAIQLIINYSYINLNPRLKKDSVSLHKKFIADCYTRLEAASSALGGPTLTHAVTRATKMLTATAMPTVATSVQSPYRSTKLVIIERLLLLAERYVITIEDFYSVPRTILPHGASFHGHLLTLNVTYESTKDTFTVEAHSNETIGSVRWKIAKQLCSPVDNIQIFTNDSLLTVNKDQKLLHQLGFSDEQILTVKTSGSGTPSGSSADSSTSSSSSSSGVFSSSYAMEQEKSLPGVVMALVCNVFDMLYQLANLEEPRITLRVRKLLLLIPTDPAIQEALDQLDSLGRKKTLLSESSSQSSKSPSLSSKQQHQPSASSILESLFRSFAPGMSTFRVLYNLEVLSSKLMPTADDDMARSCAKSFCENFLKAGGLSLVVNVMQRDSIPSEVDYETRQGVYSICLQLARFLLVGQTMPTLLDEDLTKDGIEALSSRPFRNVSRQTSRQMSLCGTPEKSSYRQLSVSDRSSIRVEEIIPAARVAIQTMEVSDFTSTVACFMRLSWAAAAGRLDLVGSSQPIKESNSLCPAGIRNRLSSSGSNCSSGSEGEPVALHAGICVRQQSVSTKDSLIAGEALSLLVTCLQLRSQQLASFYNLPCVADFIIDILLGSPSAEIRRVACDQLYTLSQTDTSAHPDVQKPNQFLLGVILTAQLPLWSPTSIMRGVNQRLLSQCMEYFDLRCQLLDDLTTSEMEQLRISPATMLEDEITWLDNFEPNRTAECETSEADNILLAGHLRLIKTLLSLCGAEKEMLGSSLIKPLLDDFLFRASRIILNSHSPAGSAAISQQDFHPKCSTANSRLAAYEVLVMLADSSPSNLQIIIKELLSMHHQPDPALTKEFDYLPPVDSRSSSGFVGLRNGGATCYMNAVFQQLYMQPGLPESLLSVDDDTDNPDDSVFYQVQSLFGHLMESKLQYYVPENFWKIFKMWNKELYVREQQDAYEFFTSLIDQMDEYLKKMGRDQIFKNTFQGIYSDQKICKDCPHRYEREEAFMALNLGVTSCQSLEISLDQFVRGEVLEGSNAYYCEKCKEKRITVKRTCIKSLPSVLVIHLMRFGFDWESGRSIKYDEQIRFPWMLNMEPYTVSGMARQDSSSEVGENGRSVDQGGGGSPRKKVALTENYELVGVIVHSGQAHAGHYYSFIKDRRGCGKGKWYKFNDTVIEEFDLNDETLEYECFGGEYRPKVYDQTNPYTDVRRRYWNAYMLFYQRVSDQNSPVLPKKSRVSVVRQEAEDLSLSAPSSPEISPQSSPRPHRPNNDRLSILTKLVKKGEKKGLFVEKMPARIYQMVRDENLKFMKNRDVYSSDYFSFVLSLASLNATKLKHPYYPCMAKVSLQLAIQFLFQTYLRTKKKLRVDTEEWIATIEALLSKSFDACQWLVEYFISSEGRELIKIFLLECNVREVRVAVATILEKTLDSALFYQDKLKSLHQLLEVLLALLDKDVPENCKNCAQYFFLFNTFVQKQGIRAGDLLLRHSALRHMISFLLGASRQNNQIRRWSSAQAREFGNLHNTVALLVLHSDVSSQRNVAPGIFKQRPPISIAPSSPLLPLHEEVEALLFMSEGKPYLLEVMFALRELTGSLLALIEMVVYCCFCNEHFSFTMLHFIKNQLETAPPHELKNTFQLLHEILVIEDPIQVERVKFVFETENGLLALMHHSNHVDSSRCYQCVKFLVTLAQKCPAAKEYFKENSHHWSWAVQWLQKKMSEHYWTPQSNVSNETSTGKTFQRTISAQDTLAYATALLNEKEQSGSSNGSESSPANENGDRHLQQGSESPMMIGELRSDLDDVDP
Procedure, shortened: as §1

USP25 = target: T3, USP25 (UniProt Q9UHP3)
T3 sequence (whole entry): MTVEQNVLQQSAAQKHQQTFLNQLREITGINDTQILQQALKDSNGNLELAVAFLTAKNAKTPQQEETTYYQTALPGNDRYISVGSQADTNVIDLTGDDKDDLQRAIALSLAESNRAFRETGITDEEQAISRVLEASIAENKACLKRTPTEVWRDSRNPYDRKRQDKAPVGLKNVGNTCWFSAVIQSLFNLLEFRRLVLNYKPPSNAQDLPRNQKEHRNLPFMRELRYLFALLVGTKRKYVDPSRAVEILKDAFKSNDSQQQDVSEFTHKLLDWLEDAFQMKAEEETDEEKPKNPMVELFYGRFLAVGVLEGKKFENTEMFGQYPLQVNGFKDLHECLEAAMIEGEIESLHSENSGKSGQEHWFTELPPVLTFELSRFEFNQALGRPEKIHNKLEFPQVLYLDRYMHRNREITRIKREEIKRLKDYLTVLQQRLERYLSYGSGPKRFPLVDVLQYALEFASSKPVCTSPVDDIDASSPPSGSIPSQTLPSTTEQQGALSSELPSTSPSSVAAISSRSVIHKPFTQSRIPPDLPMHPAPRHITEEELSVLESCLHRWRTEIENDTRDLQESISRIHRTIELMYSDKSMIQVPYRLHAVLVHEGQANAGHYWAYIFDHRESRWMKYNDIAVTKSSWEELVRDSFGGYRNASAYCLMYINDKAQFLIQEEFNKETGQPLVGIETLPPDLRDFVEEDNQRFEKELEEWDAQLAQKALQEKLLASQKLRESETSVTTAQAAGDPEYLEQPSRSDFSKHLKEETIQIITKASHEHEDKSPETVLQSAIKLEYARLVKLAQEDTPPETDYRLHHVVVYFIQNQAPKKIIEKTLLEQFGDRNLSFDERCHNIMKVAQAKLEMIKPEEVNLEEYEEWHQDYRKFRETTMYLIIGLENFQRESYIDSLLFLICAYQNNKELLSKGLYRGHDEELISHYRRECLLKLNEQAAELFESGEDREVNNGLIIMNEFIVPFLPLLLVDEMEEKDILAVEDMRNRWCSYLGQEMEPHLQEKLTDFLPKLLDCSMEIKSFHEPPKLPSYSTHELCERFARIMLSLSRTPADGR
Procedure, shortened: as §1

USP28 = target: T4, USP28 (UniProt Q96RU2)
T4 sequence (whole entry): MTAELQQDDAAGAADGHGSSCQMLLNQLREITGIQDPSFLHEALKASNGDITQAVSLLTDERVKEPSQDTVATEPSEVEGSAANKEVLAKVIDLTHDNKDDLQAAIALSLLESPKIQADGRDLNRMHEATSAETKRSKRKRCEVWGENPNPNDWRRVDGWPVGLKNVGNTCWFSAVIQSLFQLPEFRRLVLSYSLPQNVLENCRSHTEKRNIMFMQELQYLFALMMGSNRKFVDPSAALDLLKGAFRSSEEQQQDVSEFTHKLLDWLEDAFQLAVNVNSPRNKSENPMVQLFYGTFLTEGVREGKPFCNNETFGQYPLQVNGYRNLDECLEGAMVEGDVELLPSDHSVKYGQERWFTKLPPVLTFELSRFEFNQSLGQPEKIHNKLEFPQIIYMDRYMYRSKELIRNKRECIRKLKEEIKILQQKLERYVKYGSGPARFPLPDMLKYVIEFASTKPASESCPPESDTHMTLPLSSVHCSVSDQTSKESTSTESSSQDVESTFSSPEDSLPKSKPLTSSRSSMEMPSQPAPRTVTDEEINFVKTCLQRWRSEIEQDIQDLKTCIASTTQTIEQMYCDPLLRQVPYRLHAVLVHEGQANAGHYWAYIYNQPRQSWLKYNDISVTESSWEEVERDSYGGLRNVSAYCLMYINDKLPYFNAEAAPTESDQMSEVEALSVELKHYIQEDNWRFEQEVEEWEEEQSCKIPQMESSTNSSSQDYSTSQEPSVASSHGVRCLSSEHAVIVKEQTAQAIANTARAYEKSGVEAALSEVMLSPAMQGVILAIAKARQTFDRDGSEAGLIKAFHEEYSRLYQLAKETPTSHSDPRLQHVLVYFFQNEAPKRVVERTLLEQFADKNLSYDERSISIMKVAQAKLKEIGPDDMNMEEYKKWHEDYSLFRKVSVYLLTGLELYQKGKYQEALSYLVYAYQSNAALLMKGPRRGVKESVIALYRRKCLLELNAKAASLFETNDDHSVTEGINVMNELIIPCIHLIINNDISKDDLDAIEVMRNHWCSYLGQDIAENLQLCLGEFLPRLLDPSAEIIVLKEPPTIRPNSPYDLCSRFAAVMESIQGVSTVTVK
Procedure, shortened: as §1

Measured: log2 ratio of Biotin-Ahx-Ub-VS probe labelling

O=C(CCl)Nc1cc(Cl)ccc1C(=O)O
inactive: USP19 -0.0222 | USP22 0.0608 | USP24 -0.0569 | USP25 0.269 | USP28 -0.0169
